In all, about 330,000 compounds went through this assay and about 4,600 (1.4%) were called active. Only a selection was taken, and actives are over-represented in it overall. A number with no mark means an inactive call.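 The calls were made as follows: active = inhibition of 40% or more at the single tested concentration; inactive = the rest.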

By inhibition is commonly meant the change of the read-out against control, counted positive when it falls.

The test can be described thus: wild-type TIM10 yeast growth inhibition – luminescence, uHTS, counter-screen for tim10-1 yeast inhibitor project, primary screen (AID 463195).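 Also: wild-type TIM10 isogenic control strain grown at permissive 25 °C; 0% = DMSO yeast wells and 100% = minimal medium wells without yeast.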 As to conditions: S. cerevisiae TIM10 strain growth, BacTiter-Glo luminescence, 24 h; at 10 µM; stronger effect = higher value. (The purpose of a counterscreen is to sort out artefacts and off-target activity.)
Turning to `c1ccc(COc2ccccc2CNCc2cccnc2)cc1`, the inhibition was -6.88%.

Take `CCC(C)(C)n1nnnc1C(c1cccs1)N1CCN(c2nc3ccccc3s2)CC1` (stereo not drawn): the inhibition is 37.8%.

Consider `O=C(CCCN1CCc2[nH]c3ccc(F)cc3c2C1)c1ccc(F)cc1`, for which the inhibition was 14.8%.

For `COc1cc(/C=C/CO)cc(OC)c1O[C@@H]1O[C@H](CO)[C@@H](O)[C@H](O)[C@H]1O`, the inhibition is -4.81%.

As to `CCOC(=O)CSc1nc2ccc(C)cc2n2cnnc12`, the inhibition was 3.21%.

`CCc1ccc(OCC(=O)NCC(c2ccc(Cl)cc2)N2CCCCC2)cc1` (stereo not drawn): the inhibition was 42.7% (active).

As for `COc1ccccc1/C=C/CN1CCC(CO)(Cc2ccccc2)CC1`, the inhibition is -1.7%.

As for `O=C(O)CSc1ccc(S(=O)(=O)N2CCCC2)cn1`, the inhibition is 8.26%.

With `CC(=O)c1ccc(OC(=O)N2CCOCC2)cc1`, the inhibition is 9.97%.

Turning to `CCCCN(CC)CCCNC(=O)c1ccc(CSc2nc3ccncc3[nH]2)cc1`, the inhibition was -7.87%.

For the molecule `COc1nc(NC2CCCCC2)nc(N2CCCCCC2)n1`, the inhibition is 40% (active).

For `NC(=O)CC(NC(=O)Cc1ccc(Br)cc1)c1ccc(NC2CC3CCC2C3)c([N+](=O)[O-])c1` (stereo not drawn), the inhibition was 11.3%.

Consider `COc1ccc(C(=O)Nc2cc(C)c(NC(=O)c3ccccc3OC)cn2)cc1`, for which the inhibition was 14.6%.

In the case of `CCN(CC(=O)NC(C)C)C(=O)CCNC(=O)c1ccc(Cl)cc1`, the inhibition is 10.6%.

Consider `COc1cc(SC)ccc1C(=O)NNC(=O)C1COc2ccccc2O1` (stereo not drawn), for which the inhibition is -2.79%.

Turning to `COc1c(N2CCN(C(=S)Nc3ccccc3F)C(C)C2)c(F)cc2c(=O)c(C(=O)O)cn(C3CC3)c12` (stereo not drawn), the inhibition was 2.41%.

As for `CN(CC(=O)NCCc1ccccc1)S(=O)(=O)c1cnc[nH]1`, the inhibition was -7.58%.

Take `Cn1c(=O)cc(OCCCC(=O)N2CCN(c3ccccn3)CC2)c2ccccc21`: the inhibition was 13.5%.

For the molecule `Oc1ccc(-c2cccc(-c3ccc(O)cc3)c2)cc1`, the inhibition was -32.3%.

As to `N/C(=N\OC(=O)CCc1ccccc1)c1ccc(Cl)cc1`, the inhibition was 57.5% (active).

`O=C(CN1CCN(S(=O)(=O)c2ccc(F)cc2)CC1)NC1CC1`: the inhibition is 0.605%.

Turning to `CSC1=N/C(=C\C=C\c2cccs2)C(=O)S1`, the inhibition is 46.2% (active).

On to `COc1cccc(-n2c(=S)sc3c(=O)n(-c4ccccc4C)c(SCC(=O)O)nc32)c1`, for which the inhibition is 8.02%.

`NC(=O)NC(=O)C(OC(=O)CCNS(=O)(=O)c1ccccc1)c1ccccc1` (stereo not drawn): the inhibition was 14.9%.

For `CC1CCN(C(=S)c2cccc([N+](=O)[O-])c2)CC1`, the inhibition was 1.4%.

Regarding `CC(C)NC(=O)/C(C#N)=C\c1ccc(N(C)C)c(Br)c1`, the inhibition is 55.1% (active).

Consider `Cc1ccc(S(=O)(=O)n2nc(OC(=O)C(C)(C)C)cc2N)cc1`, for which the inhibition is 17.1%.

Take `C=CCO/N=C(\C)c1c(O)c(C)c(-c2ccccc2)n(-c2ccccc2)c1=O`: the inhibition is 30.7%.

For `COC(=O)c1sccc1NS(=O)(=O)c1ccc(F)cc1F`, the inhibition is 48.3% (active).

In the case of `O=C(CSc1nc(O)c(Cc2ccccc2)c(=O)[nH]1)Nc1nc2c(s1)CCCC2`, the inhibition is -0.307%.

In the case of `COc1cccc(NC(=O)CSc2nccn(-c3ccc4c(c3)OCCO4)c2=O)c1`, the inhibition was 44.8% (active).

Take `c1ccc2c(NCC3CCCO3)nc(-c3ccncc3)nc2c1` (stereo not drawn): the inhibition was 19.5%.

Take `CC(C)NC(=O)c1ccc(Cl)cc1Cl`: the inhibition was -6.27%.

With `COc1ccc(CNC(=O)c2ccc3oc(C(C)C)nc3c2)cc1`, the inhibition was 2.31%.

`COC(=O)c1ccc(/C=C2/C(=O)Oc3ccccc32)cc1`: the inhibition was 25.7%.

Consider `COc1ccc(C(=O)COC(=O)c2ccc3ccccc3n2)cc1`, for which the inhibition was 37.3%.

As for `CCOC(=O)CSc1nc(N2CCOCC2)c2c(c1C#N)CC(C(C)C)OC2` (stereo not drawn), the inhibition was 20%.

`CCN(CC(=O)Nc1ccc2c(c1)OCCO2)Cc1cc(=O)oc2cc(C)c(C)cc12`: the inhibition was 2.82%.

With `N#C/C(=C\c1ccccc1C(F)(F)F)C(=O)Nc1ccccc1F`, the inhibition was 47.5% (active).

Consider `COc1cccc(NC(=O)CN(C)C(=O)/C=C/c2cn(-c3ccccc3)nc2-c2cccs2)c1`, for which the inhibition was -5.41%.

Consider `CCOC(=O)c1ccc(N2C(=O)CC(N3CCC(C(=O)OCC)CC3)C2=O)cc1` (stereo not drawn), for which the inhibition was 41.3% (active).

Take `O=C(COC(=O)c1ccccc1)c1ccc2c(c1)OCCO2`: the inhibition is 3.76%.

Turning to `Cc1cccc(NC(=O)Nc2cccc(Oc3c(F)c(F)c(F)c(F)c3F)c2)c1`, the inhibition is 8.17%.

With `CN1C(=O)c2ccc(C(=O)Nc3ccc(Br)cn3)cc2C1=O`, the inhibition was 3.52%.

As to `CCOC(=O)CCCNC(=O)COC(=O)c1cc(Br)c(Br)s1`, the inhibition was 10.3%.

As to `CS/C(=C\[N+](=O)[O-])Nc1ccc(C)cc1`, the inhibition was 30%.

Regarding `O=C(O)CCc1nc2cc(Cl)ccc2n(Cc2ccccc2)c1=O`, the inhibition was 21.5%.

Turning to `O=[N+]([O-])c1ccccc1/C=C/CN1CCC(O)CC1`, the inhibition is -13.6%.

Consider `Cc1cc(C)cc(NC(=S)NCCc2c[nH]c3ccccc23)c1`, for which the inhibition is 40.6% (active).

With `CSc1nnc2ccc(-c3ccc(C)cc3)nn12`, the inhibition was 7.14%.

On to `O=C(N/N=C/c1cccc(Br)c1)c1ccc(N2CCCC2=O)cc1`, for which the inhibition is 12%.

Consider `O=C(CCN1CCN(c2ccccc2)CC1)NNC(=S)Nc1ccccc1`, for which the inhibition was 1.6%.

As to `CC(C)CCn1cnc2c1c(=O)n(CC(=O)NC(N)=O)c(=O)n2Cc1ccccc1`, the inhibition is 2.63%.

Regarding `Cc1c(NC(=O)C(C)OC(=O)c2c3c(nc4ccccc24)CCC(C)C3)c(=O)n(-c2ccccc2)n1C` (stereo not drawn), the inhibition is -6.65%.

`CC1=NN(C(N)=S)C(=O)C1N=Nc1cc(Cl)ccc1Cl` (stereo not drawn): the inhibition is 28.1%.

Turning to `Cc1ccc2nc(-c3ccc(Br)cc3)cn2c1`, the inhibition was 40.3% (active).

Regarding `CCNC(=S)N(CCc1c(C)[nH]c2ccc(C)cc12)Cc1ccco1`, the inhibition was 41.2% (active).

On to `Cc1cc(C)n(C(=O)c2ccc(S(=O)(=O)N3CCCC3)cc2)n1`, for which the inhibition was 3.81%.

Consider `CN1C(=O)/C(=N/OC(=O)c2ccccc2Br)c2ccccc21`, for which the inhibition is 68.9% (active).

As for `N/C(=N\OC(=O)N1c2ccccc2Sc2ccccc21)c1ccc(Br)cc1`, the inhibition was -9.5%.

As for `Cc1cc[n+](-c2[nH]c(=O)sc2/C=N/NC(=O)c2ccccc2[O-])cc1C`, the inhibition is 2.83%.

Turning to `CC(C)CC(=O)NC(=S)Nc1cc(C(=O)O)ccc1Cl`, the inhibition was -4.57%.

With `O=C(COC(=O)c1ccc(Br)o1)NC12CC3CC(CC(C3)C1)C2`, the inhibition was 25.9%.

In the case of `N=c1n(Cc2ccc(Cl)cc2)c2ccccc2n1CC(O)c1ccco1` (stereo not drawn), the inhibition was 4.4%.

As for `O=C(CN1CCSCC1)N/N=C/c1ccc(F)cc1F`, the inhibition is -5.91%.

Turning to `CCN1/C(=C\c2ccc3ccccc3[n+]2CC)Sc2cc(C)ccc21`, the inhibition is 78.3% (active).

Turning to `CC(C)COc1ccc(C(=O)OCC(=O)NCCC2=CCCCC2)cc1`, the inhibition was 11.3%.

For the molecule `COc1cccc(CNC(=O)CCC2CCCN(C(=O)c3ccoc3C)C2)c1` (stereo not drawn), the inhibition was 10.1%.

For the molecule `COc1ccccc1CNC(=O)COc1ccc(C)nc1[N+](=O)[O-]`, the inhibition was 9.85%.

`CC[C@]12c3[nH]c4cc(CCC(=O)N(C)C)ccc4c3CCN1C(=O)[C@@H](CC(=O)NCc1ccco1)C[C@@H]2C(=O)N1CCN(C(=O)c2ccco2)CC1`: the inhibition was 12.2%.

For `COC(=O)c1ccc(Oc2nc(Nc3ccc(F)cc3)nc(N3CCCC3)n2)cc1`, the inhibition was -20.4%.

Turning to `CCc1cc(C(N)=O)c(NC(=O)c2ccc(OC)cc2)s1`, the inhibition is 48.7% (active).

Turning to `COc1ccc(N2C(=O)C(CC(=O)Nc3ccc(F)cc3)N(CCc3cccs3)C2=O)cc1` (stereo not drawn), the inhibition was 27.1%.

Regarding `Oc1ccc2ccc3cccc[n+]3c2c1`, the inhibition was -22.6%.

Turning to `COc1ccc(C2=NS(=O)(=O)N(C)C(C(=O)NC(C)c3ccccc3)=C2)cc1` (stereo not drawn), the inhibition is -4.03%.

As for `COc1ccc(C(CNC(=O)COc2ccc([N+](=O)[O-])cc2)N2CCCCC2)cc1` (stereo not drawn), the inhibition was 8.46%.

For the molecule `C=C1CCN([C@@H](Cc2ccccc2)C(=O)N2CCOCC2)S(=O)(=O)c2ccccc21`, the inhibition was 1.68%.

Turning to `CN(C)CCCN(C(=O)c1ccc(S(=O)(=O)N2CCCc3ccccc32)cc1)c1nc2ccc(F)cc2s1`, the inhibition was 40.9% (active).

Regarding `Nc1cc(OC(=O)c2ccccc2Br)nn1S(=O)(=O)c1ccccc1`, the inhibition was 46.5% (active).

For the molecule `COc1cccc(N2CC(NS(=O)(=O)c3ccc(Cl)cc3)CC2=O)c1` (stereo not drawn), the inhibition was -3.31%.

For the molecule `CCOC(=O)c1ccc2[nH]c3c(c2c1)CCCC3NC=O` (stereo not drawn), the inhibition was 16.6%.

With `COc1ccccc1/C=C/C(=O)NC1CC2CCC1C2` (stereo not drawn), the inhibition is 18.9%.

Regarding `COc1ccc(Nc2ccc([N+](=O)[O-])cn2)cn1`, the inhibition is 1.7%.

`CCCCn1c(N)c(N(CCOC)C(=O)c2cccc(S(=O)(=O)N3CCCCC3)c2)c(=O)[nH]c1=O`: the inhibition was -2.98%.

With `Cc1cc(C(=O)CC#N)c(C)n1CC(F)(F)F`, the inhibition is -1.63%.

With `CC(C)CCn1c(=O)c2c(nc3n2CCCN3Cc2ccccc2)n(C)c1=O`, the inhibition was 11.2%.

`FC(F)(F)c1cnc(Oc2ccccc2-c2nnc(-c3ccc(Cl)cc3)o2)c(Cl)c1`: the inhibition is 92.4% (active).

Consider `O=C(NCc1ccccc1)C(c1ccco1)N(C(=O)c1csnn1)c1ccccc1F` (stereo not drawn), for which the inhibition is 5.22%.

Values taken from PubChem BioAssay AID463195 (Sanford-Burnham Center for Chemical Genomics, 2010).
